The panel holds about 83,000 compounds, 20% with a hit somewhere; the sample as a whole holds those more often.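 Values shown are percent growth following 48 h exposure of cells in 96-well plates to a single concentration of compound; below 10 was considered active.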 Active and inactive are the calls of the source.
test system: UACC-257 melanoma; assay: NCI-60 one-dose screen, 48 h (100 = growth as untreated, 0 = no growth, -100 = all killed); conditions: 10 µM unless noted

SMILES	growth
O=C(Nc1ncc(Cc2ccccc2)s1)c1sc2ccccc2c1Cl	54.6% (inactive)
Cc1ccccc1N1CCN(C(=S)c2ccccc2)CC1	-18% (active)
CC(C)(C)c1ccc(S(=O)(=O)Oc2ccc(-c3sc4cc(OS(=O)(=O)c5ccc(C(C)(C)C)cc5)ccc4c3C(=O)c3ccc(OCCN4CCCCC4)cc3)cc2)cc1	106% (inactive)
CCn1cc(C(=O)N/N=C/c2ccccc2)c(=O)c2cc(F)c(N3CCNC(C)C3)c(F)c21 (stereo not given)	39.6% (inactive)
COC1/C=C/OC2(C)Oc3c(C)c(O)c4c(O)c(c(/C=N/N(c5ccccc5)c5ccccc5)c(O)c4c3C2=O)NC(=O)C(C)=C/C=C/C(C)C(O)C(C)C(O)C(C)C(OC(C)=O)C1C (stereo not given)	75.8% (inactive)
CS(=O)(=O)c1ccc(-c2nc3ccccc3n2CC(=O)N/N=C/c2ccccc2)cc1	98.8% (inactive)
CC(=O)O[C@H]1CC[C@]2(C)[C@H]3CC=C4[C@@H]5CC(C)(C)CC[C@]5(C(=O)N5CCN(CCC#N)CC5)CC[C@@]4(C)[C@]3(C)CC[C@H]2C1(C)C	18.1% (inactive)
C[N+]1=C(/C=C/c2ccccc2Cl)C(C)(C)c2ccccc21	92% (inactive)
COC(=O)/C=C1/SC(=Nc2ccc(F)cc2)N(CCc2c[nH]c3ccc(O)cc23)C1=O	39.4% (inactive)
Cc1c2ccccc2nc2cc3c(cc12)[C@H]1CC[C@]2(C)C(=O)CC[C@H]2[C@@H]1CC3	98.3% (inactive)
O=C(/C=C/C12c3ccccc3C(c3ccccc31)C1C(=O)NC(=O)C12)c1ccco1 (stereo not given)	44.9% (inactive)
CC(C)Cc1nc(Nc2ccccc2)[nH]c(=O)c1C#N	81.2% (inactive)
CN(C)/C(N)=N/N=C(\c1ccccc1)c1ccccn1	112% (inactive)
CS(=O)(=O)Nc1cc(-c2ccc3ncnc(Nc4ccc5c(cnn5Cc5ccccc5F)c4)c3c2)cnc1Cl	52.9% (inactive)
Nc1cc(-c2ccc(Cl)cc2)nn1-c1nnc(/C=C/c2ccco2)c(=O)[nH]1	69.6% (inactive)
CCCN(CCSSCCNc1nc(N(C)O)nc(N(C)O)n1)c1nc(N(C)O)nc(N(C)O)n1	-2.3% (active)
Cc1nc([P+](c2ccccc2)(c2ccccc2)c2ccccc2)c(N2CCCCC2)o1	8.05% (active)
CCN(CC)CCn1c2ccc(OC)cc2c2sc3cc(O)ccc3c(=O)c21	78.4% (inactive)
O=C(NCCCCCCNC(=O)OCc1ccc2c(Cl)cc(Cl)c(O)c2n1)OCc1ccc2c(Cl)cc(Cl)c(O)c2n1	-29.3% (active)
O=C(Nc1cccnc1Nc1ccc(Cl)cc1)c1cn(Cc2cccc(Oc3ccccc3)c2)nn1	62% (inactive)

SMILES	growth
Cc1ccc2c(c1)sc1nc(-c3c[nH]c4ccccc34)c(Nc3ccccc3)n12	105% (inactive)
CN1c2ccccc2S(=O)(=O)n2c(SCC(=O)Nc3nc4ccc(F)cc4s3)nnc21	86.2% (inactive)
COC12C=C/C(=C(/C(=O)OCc3csc(SC)n3)C(=O)CCCCCCCCC3(OC)C=C/C(=C(/C(=O)OCc4cnc(SC)s4)C(=O)CCCCCCCC1)O3)O2 (stereo not given)	56.8% (inactive)
Nc1[nH]nc2nc(-c3ccccc3)n3c4ccccc4nc3c12	105% (inactive)
CS(=O)/C(C#N)=C\C=C\c1cccc(Cl)c1 (stereo not given)	31.9% (inactive)
CN(C)CCCC1(c2ccc(F)cc2)OCc2cc(-c3csc4ccccc34)ccc21 (stereo not given)	-48% (active)
COCCn1cc(-c2csc(-c3c[nH]c4ccccc34)n2)c2cccnc21	45.9% (inactive)
O=S(=O)(NCCNc1nccc(-c2c(-c3ccc(F)c(O)c3)nc3sccn23)n1)c1ccc(Cl)cc1	32.9% (inactive)
Cc1cccc(NC(=O)N/C(N)=N/c2nc3ccccc3s2)c1	55% (inactive)
N#Cc1c(-c2cccc(Cl)c2)cc(-c2cccnc2)[nH]c1=O	68.2% (inactive)
C=CC(CC(c1ccccc1)(c1ccccc1)c1ccccc1)N(CC)CC (stereo not given)	79.3% (inactive)
C/C(=C(\c1ccc(OCCN2CCCCCC2)cc1)c1ccc(OC(=O)c2ccccc2)cc1)c1ccc(Cl)cc1	-7.06% (active)
O=C(/C=C/c1ccccc1)c1ccc(-n2cc(CN3CCN(c4cc5c(cc4F)c(=O)c(C(=O)O)cn5C4CC4)CC3)nn2)cc1	91% (inactive)
CCCCCCCCCCCCCCCCCCOc1ccccc1CC(=O)NCC[N+](C)(C)C	93.8% (inactive)
CCN(CC)CCOc1ccc(/C(=C(\C)Cc2ccc(OC)cc2)c2ccc(OC(=O)NCc3ccccc3)cc2)cc1	38.2% (inactive)
COc1cc([C@@H](CCO)C[C@H](C)c2ccc3ccccc3c2)cc(OC)c1OC	60.6% (inactive)
CCOC(=O)/C(=C(/C)NCC(C)C)c1cc(O)c(O)c2c(C)cc(=O)[nH]c12	83.5% (inactive)
COc1ccc(/C=C2\c3cc(OC)c(OC)c(OC)c3CC[C@@H]2O)cc1F	39% (inactive)
O=c1oc2c(cc1-c1ccccc1)c[n+]([O-])c1ccccc21	100% (inactive)
CN1C(=O)/C(=C/c2ccc(C(=O)Nc3ncc(Cc4cccc(C(F)(F)F)c4)s3)cc2)SC1=S	71.7% (inactive)

From PubChem BioAssay (NCI)
